{"source": "PubChem BioAssay (NCI)", "note": "About 83,000 compounds went through this panel and 20% of them were active in at least one assay; those are over-represented in the sample as a whole.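 Percent growth is the endpoint: 0 to 100 indicates growth inhibition (40 means 60% inhibition), 0 means no net growth, and negative values indicate cell death.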 Unmarked numbers belong to inactive results. Active and inactive are the calls of the source. How the source made its calls: active means growth percent below 10; inactive means the rest.", "data": [{"tested_on": "PC-3 prostate", "test": "NCI-60 one-dose screen, 48 h (100 = growth as untreated, 0 = no growth, -100 = all killed)", "details": "10 µM unless noted", "values": [{"smiles": "CNCc1cccc2c1OCCOCCOCCN(CCN1CCOCC1)S(=O)(=O)c1ccc(cc1)-c1cnc(N)c(n1)C(=O)N2", "growth": "50.1%"}, {"smiles": "Cc1cnc(-c2ccc(-c3ccc(NC(=O)Nc4c(F)cc(F)cc4F)cc3F)c3c2C(=O)NC3)[nH]1", "growth": "39.7%"}, {"smiles": "Cc1cc(C)c(NC(=O)c2sc3nc4c(cc3c2N)CCCCCC4)c(C)c1", "growth": "47.9%"}, {"smiles": "O=C1NN(c2ccccc2)C(c2ccc3c(c2)OCO3)N2CCC[C@@H]12", "note": "(some centres not stated)", "growth": "90.7%"}, {"smiles": "C=C1C(=O)O[C@H]2[C@H]1CC/C(COC(=O)CCCCCCCCC(=O)OC/C1=C/CC[C@@]3(C)O[C@H]3[C@H]3OC(=O)C(=C)[C@@H]3CC1)=C\\CC[C@@]1(C)O[C@@H]21", "growth": "-6.62% (active)"}, {"smiles": "COc1ccc(C2N(c3cc(OC)c(OC)c(OC)c3)C(=O)C2(F)F)cc1F", "note": "(configuration not stated)", "growth": "35.9%"}, {"smiles": "C=C1C(=O)O[C@H]2[C@H]1CC/C(COC(=O)CCCCCCC(=O)OC/C1=C/CC[C@@]3(C)O[C@H]3[C@H]3OC(=O)C(=C)[C@@H]3CC1)=C\\CC[C@@]1(C)O[C@@H]21", "growth": "36.1%"}, {"smiles": "O=c1nc(-c2ccccc2)c2cc(-c3ccc(N4CCCC4)nc3)ccc2[nH]1", "growth": "65.7%"}, {"smiles": "O=C(Nc1nc(-c2ccccc2)cs1)c1cc(-c2ccc(Br)cc2)nc2ccccc12", "growth": "28.9%"}, {"smiles": "COc1ccc2nc3c(n2c1)C(=O)C(=O)c1ccccc1-3", "growth": "22.3%"}, {"smiles": "C=C1C(=O)O[C@H]2[C@H]1CCC(/C=N/c1ncc(Br)cc1N)=C\\CC[C@@]1(C)O[C@@H]21", "growth": "26.7%"}, {"smiles": "COC(=O)c1ccc(NC(=O)CSc2nc(-c3ccc(F)cc3)nc3ccccc23)cc1", "growth": "75.6%"}, {"smiles": "COc1ccc(C2C(c3ccccc3)C(=O)N2c2cc(OC)c(OC)c(OC)c2)cc1I", "note": "(configuration not stated)", "growth": "22.2%"}, {"smiles": "O=[N+]([O-])c1cccc(CN(Cc2cccc([N+](=O)[O-])c2O)c2ccccc2)c1O", "growth": "71.1%"}, {"smiles": "Nc1c(C(=O)Nc2ccccn2)sc2nc3c(cc12)CCCCCC3", "growth": "20.9%"}, {"smiles": "C[C@]12CC[C@@H]3c4ccc(O)cc4CC[C@H]3[C@@H]1C[C@H](O)C2", "growth": "80%"}, {"smiles": "COCCOCCOCc1n(Cc2ccc3ccccc3c2)c2ccccc2[n+]1Cc1ccc2ccccc2c1", "growth": "5.49% (active)"}, {"smiles": "COc1ccc(C(=O)c2cc(F)c(F)c(OC)c2F)cc1OC(=O)CCl", "growth": "38.4%"}, {"smiles": "Nc1cccc(C(=O)Nc2ccc3c(O)c(N=Nc4ccc(N=Nc5ccc(S(=O)(=O)O)cc5)cc4)c(S(=O)(=O)O)cc3c2)c1", "growth": "91.9%"}, {"smiles": "O=C(Nc1ccccc1)NS(=O)(=O)c1c[nH]c(=S)[nH]c1=O", "growth": "100%"}, {"smiles": "CC(C)CSc1nc(Nc2ccccc2)c(C#N)c(-c2ccc(F)cc2)n1", "growth": "47.7%"}, {"smiles": "CC(C)(C#N)c1cc(F)cc(C(=O)Nc2cc(Nc3ncccc3-c3ncnc4nc[nH]c34)ccc2F)c1", "growth": "54.2%"}, {"smiles": "COc1c(O)cc2oc3cc(O[C@@H]4OC(C)[C@@H](O)[C@H](O)C4O)c(CC=C(C)C)c(O)c3c(=O)c2c1CC=C(C)C", "note": "(some centres not stated)", "growth": "74.9%"}, {"smiles": "O=C(CCCC(=O)Nc1ccc(-n2nnc3cc(Cl)c(Cl)cc32)cc1)Nc1ccc(-n2nnc3cc(Cl)c(Cl)cc32)cc1", "growth": "19.4%"}, {"smiles": "Cn1cc(-c2ccc3c(c2)ncn3-c2ccc(CC(=O)Nc3cc(C(C)(C)C)on3)cc2)cn1", "growth": "43.5%"}, {"smiles": "CCC1S/C(=N\\N=C(/C)c2ccc[nH]2)N(c2ccccc2)C1=O", "note": "(configuration not stated)", "growth": "94.2%"}, {"smiles": "CC(=O)ON1CCCC(P(=O)(OCOC(=O)C(C)(C)C)OCOC(=O)C(C)(C)C)C1=O", "note": "(configuration not stated)", "growth": "17.7%"}, {"smiles": "Cc1cccc(C)c1Nc1nnc(-c2ccc(F)cc2)o1", "growth": "98.6%"}, {"smiles": "COc1ccc(C2=NN(c3ccc(S(N)(=O)=O)cc3)C(c3ccc(Cl)cc3)C2)c(O)c1", "note": "(configuration not stated)", "growth": "27.7%"}, {"smiles": "CC(=O)Nc1nc2c(c(N)c1C#N)C(c1cccc(Cl)c1)C1=C(CCCC1=O)N2c1sc2c(c1C#N)CCCC2", "note": "(configuration not stated)", "growth": "20.8%"}, {"smiles": "C#Cc1ccccc1NC(=O)c1sc2nc3c(cc2c1N)CCCCCC3", "growth": "77.4%"}, {"smiles": "C=C(C)[C@@H]1CC[C@]2(C(=O)N3CCN(C)CC3)CC[C@]3(C)[C@H](CC[C@@H]4[C@@]5(C)C/C(=C/c6ccco6)C(=O)C(C)(C)[C@@H]5CC[C@]43C)[C@@H]12", "growth": "37.2%"}, {"smiles": "CCCCC(=O)Nc1c(C(=O)Nc2ccccc2)sc2nc3c(cc12)C(OC(=O)CCCC)CCC3", "note": "(configuration not stated)", "growth": "90.7%"}, {"smiles": "C#CC[C@@H]1C[C@]2(C)[C@H]3CC[C@@H]4[C@H]5[C@H](C(=C)C)CC[C@]5(C(=O)O)CC[C@@]4(C)[C@]3(C)CC[C@H]2C(C)(C)[C@H]1O", "growth": "4.77% (active)"}, {"smiles": "Cc1ccc(-c2nc(C#N)c(S(=O)(=O)N(C)CCO)o2)cc1", "growth": "99.8%"}, {"smiles": "FC(F)(F)c1ccc2c(Nc3cccc(C4CC(c5ccccc5)=NN4c4ccc(Cl)cc4)c3)ccnc2c1", "note": "(configuration not stated)", "growth": "34%"}, {"smiles": "COc1ccc2nc(-c3ccc(OC)c(OC)c3)cc(-c3nnc(SCC(=O)Nc4ccc(/C(C)=N\\O)cc4)n3-c3ccccc3)c2c1", "growth": "60.7%"}]}]}
